Structures can show the parent of a compound that is named as a salt. ± gives the standard deviation of the averaged measurements. Whole data set: some 1,900 compounds, median “normalised cell viability (NPI; 0 = phenylarsine oxide control, 1 = DMSO control)” near 1, cut for the lowest 2% near 0.039. The entries come from a sample that favours the lowest values as a whole.
Test system: NCI-H1944
Assay: normalised cell viability (NPI; 0 = phenylarsine oxide control, 1 = DMSO control) (fraction of DMSO control); NCI-H1944 is a non-small cell lung cancer line; higher = more viable cells (less compound toxicity)
Settings: 6 days
[1] = glucocorticoid arm: hydrocortisone 2.75 uM co-treatment, compound 1 µM
[2] = glucocorticoid arm: hydrocortisone 2.75 uM co-treatment, compound 5 µM
[3] = glucocorticoid arm: hydrocortisone 2.75 uM pre-treated 2 days and continued, compound 1 µM
[4] = glucocorticoid arm: hydrocortisone 2.75 uM pre-treated 2 days and continued, compound 5 µM
[5] = glucocorticoid arm: vehicle, compound 1 µM
[6] = glucocorticoid arm: vehicle, compound 5 µM
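Note: CTB read-out in 384-well plates, triplicate wells, NPI normalised per plate against 1 µM phenylarsine oxide (0) and 0.1% DMSO (1) controls.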

SMILES	normalised cell viability [1]	normalised cell viability [2]	normalised cell viability [3]	normalised cell viability [4]	normalised cell viability [5]	normalised cell viability [6]
CN1CCN(c2ccc(OC(F)(F)F)c(Nc3ncc4c(n3)-c3c(c(C(N)=O)nn3CCO)CC4)c2)CC1	0.183 ± 0.025	0.146 ± 0.02	0.428 ± 0.025	0.556 ± 0.069	0.0347 ± 0.0042	0.0361 ± 0.0086
OCCn1cc(-c2cnc3nnn(Cc4ccc5ncccc5c4)c3n2)cn1	1 ± 0.01	1.02 ± 0.026	1.02 ± 0.015	1.02 ± 0.052	1.01 ± 0.011	1.02 ± 0.015
Cc1c(NC(=O)c2ccc(C(C)(C)C)cc2)cccc1-c1cn(C)c(=O)c(Nc2ccc(C(=O)N3CCOCC3)cc2)n1	1.017 ± 0.0058	1.03 ± 0.032	1.007 ± 0.0058	0.987 ± 0.022	1 ± 0.0087	1.006 ± 0.0063
CN1C2CCC1CC(NC(=O)c1nn(C)c3ccccc13)C2 (stereo not drawn) [LY-278,584 maleate]	0.9863 ± 0.0067	0.977 ± 0.033	0.9957 ± 0.0075	1.03 ± 0.085	0.9753 ± 0.0051	0.9783 ± 0.0091
CC(C)NCC(O)COc1ccc(CC(N)=O)cc1 (racemic) [(±)-Atenolol]	0.987 ± 0.007	1.001 ± 0.0085	1.003 ± 0.0064	1.02 ± 0.021	1.005 ± 0.0092	1.01
NC(C(=O)O)C(O)C(=O)O (racemic) [DL-threo-beta-hydroxyaspartic acid]	1.01 ± 0.011	1.01 ± 0.028	1.01 ± 0.022	1.01 ± 0.018	1.003 ± 0.0061	1.001 ± 0.0081
CCCN(CCc1ccccc1)C1CCc2c(O)cccc2C1 (racemic) [(±)-PPHT hydrochloride]	0.986 ± 0.011	0.969 ± 0.03	1.05 ± 0.078	0.966 ± 0.02	1.007 ± 0.0058	1.003 ± 0.0058
Cl.N[C@@H](CCC(=O)O)C(=O)O [L-Glutamic acid hydrochloride]	1.013 ± 0.0058	1 ± 0.029	1.013 ± 0.0058	0.989 ± 0.027	1.023 ± 0.0058	1.02 ± 0.01
Clc1ccc(C(c2ccc(Cl)cc2)[n+]2ccn(CC(OCc3ccc(Cl)cc3Cl)c3ccc(Cl)cc3Cl)c2)cc1 (stereo not drawn) [Calmidazolium chloride]	0.974 ± 0.035	0.00138 ± 0.00076	0.993 ± 0.012	-0.000224 ± 0.0015	1.002 ± 0.0072	0.00119 ± 0.00017
CN(CC[C@@H](Oc1ccc(C(F)(F)F)cc1)c1ccccc1)CC(=O)[O-].[Li+]	0.992 ± 0.0046	0.989 ± 0.011	0.99 ± 0.014	0.998 ± 0.018	0.979 ± 0.016	0.9777 ± 0.0035
NCCC[C@](N)(C(=O)O)C(F)F (racemic) [DL-alpha-Difluoromethylornithine hydrochloride]	0.9853 ± 0.0063	0.923 ± 0.021	0.9873 ± 0.0064	0.932 ± 0.011	0.9863 ± 0.0055	0.9817 ± 0.0032
O=C(CCCN1C(=O)c2cccc3cccc(c23)C1=O)NO [Nullscript]	0.981 ± 0.011	0.961 ± 0.029	1 ± 0.012	0.987 ± 0.018	1 ± 0.0082	1.01 ± 0.014
c1cc(CN2CCCNCCNCCCNCC2)ccc1CN1CCCNCCNCCCNCC1 [Plerixafor]	1 ± 0.018	1 ± 0.017	1.01 ± 0.011	0.996 ± 0.016	1.006 ± 0.0063	1.01 ± 0.013
CNCc1ccc(-c2[nH]c3cc(F)cc4c3c2CCNC4=O)cc1	0.982 ± 0.0036	1 ± 0.071	0.968 ± 0.0095	1.01 ± 0.022	0.989 ± 0.013	0.948 ± 0.022
CCCCc1nc2cc(/C=C/C(=O)NO)ccc2n1CCN(CC)CC [Pracinostat (SB939)]	0.9753 ± 0.004	0.00959 ± 0.0058	1 ± 0.0095	0.0658 ± 0.0071	0.686 ± 0.077	0.000852 ± 0.0004
Nc1ncnc2c1c(-c1cccc(OCc3ccccc3)c1)cn2C1CC(CN2CCC2)C1 (stereo not drawn)	0.457 ± 0.025	0.366 ± 0.021	0.596 ± 0.0046	0.436 ± 0.062	0.939 ± 0.013	0.776 ± 0.039
O=C(NCCO)c1ccc2c(c1)nc(Nc1cccc(Cl)c1)c1ccncc12 [CK2 Inhibitor 2]	1.02 ± 0.022	0.854 ± 0.028	1.03 ± 0.015	1.07 ± 0.021	1.001 ± 0.0081	0.567 ± 0.033
CCCCC(=O)OCC(=O)[C@]1(O)Cc2c(O)c3c(c(O)c2[C@@H](O[C@H]2C[C@H](NC(=O)C(F)(F)F)[C@H](O)[C@H](C)O2)C1)C(=O)c1c(OC)cccc1C3=O [Valrubicin]	0.665 ± 0.04	0.868 ± 0.016	0.973 ± 0.016	0.982 ± 0.017	0.228 ± 0.017	0.374 ± 0.0045
CC(=O)[C@]1(O)Cc2c(O)c3c(c(O)c2[C@@H](O[C@H]2C[C@H](N)[C@H](O)[C@H](C)O2)C1)C(=O)c1ccccc1C3=O [Idarubicin hydrochloride]	0.00497 ± 0.00094	0.0017 ± 0.0005	0.00532 ± 0.0009	0.024 ± 0.0063	0.00471 ± 0.00071	0.00231 ± 0.00037
COc1cccc2c1C(=O)c1c(O)c3c(c(O)c1C2=O)C[C@@](O)(C(=O)CO)C[C@@H]3O[C@H]1C[C@H](N)[C@H](O)[C@H](C)O1 [Doxorubicin hydrochloride; 4'-Epiadriamycin; Doxorubicin HCl]	0.454 ± 0.36	0.288 ± 0.3	0.754 ± 0.26	0.484 ± 0.48	0.178 ± 0.17	0.129 ± 0.14
COc1cccc2c1C(=O)c1c(O)c3c(c(O)c1C2=O)C[C@@](O)(C(C)=O)C[C@@H]3O[C@H]1C[C@H](N)[C@H](O)[C@H](C)O1 [Daunorubicin hydrochloride; Daunorubicin HCl]	0.0398 ± 0.0066	1.05 ± 0.011	0.587 ± 0.027	1.013 ± 0.0058	0.0031 ± 0.0017	1.007 ± 0.0058
CC(=O)[C@]1(O)Cc2c(O)c3c(c(O)c2[C@@H](O[C@H]2C[C@H](N)[C@H](O)[C@H](C)O2)C1)C(=O)c1ccccc1C3=O [Idarubicin hydrochloride; Idarubicin; 4-DMD HCl]	0.0183 ± 0.0037	1.06 ± 0.026	0.0494 ± 0.0094	1.033 ± 0.0058	0.00163 ± 0.00068	1.006 ± 0.0075
NC(CCCP(=O)(O)O)C(=O)O (racemic) [(±)-2-Amino-5-phosphonopentanoic acid]	0.987 ± 0.0072	0.9967 ± 0.0031	0.9907 ± 0.0083	0.993 ± 0.0028	0.98 ± 0.0056	0.9857 ± 0.0098

Reference: the supplement of paper PMC8285479
